# The source made the active and inactive calls. Calls come from the whole dose curve; as a rule, active = well fitted curve in the direction sought with a large enough effect in the repeat runs; inconclusive = weak or mixed curves; inactive = flat fitted curve, though single readings scatter.
# Assay: qHTS assay to test for compound auto fluorescence at 590 nm (red) in HepG2 cell free culture (AID 720684)
# Conditions: cell-free medium autofluorescence, red 540/590 nm; series mostly up to 91.3 µM
# Text: U.S. Tox21 Program National Center for Advancing Translational Sciences [NCATS] NIH Chemical Genomics Center [NCGC] U.S. Environmental Protection Agency [EPA] National Institutes of Environmental Health Sciences [NIEHS] National Toxicology Program [NTP] U.S. Food and Drug Administration [FDA] Tox21 Assay Overview: Compound auto fluorescence often interferes with screening of the compound library against various biological targets and signaling pathways. Some of these compounds may have fluorophoric properties. Such properties may interfere with the assay outputs resulting in false positives and/or negatives. To decrease such complications and ensure the compound activities are relevant in terms of biological response, the Tox21 10K compound library was screened for auto fluorescence. From the fluorophores used as reporter signals in our screening assays, the auto fluorescence equivalencies of compounds against three fluorophores have been evaluated: Triamterene, Fluorescein and Rose Bengal sodium for blue, green and red fluorescence, respectively. The fluorescence intensities were measured using Excitation/Emission wavelengths at 405/460nm, 485/535nm and 540/590nm for blue, green and red labels, respectively. This assay includes the red fluorescence data.
# Tox21 Assay Protocol Summary: 5 uL of culture medium (MEM containing 10% FBS) per well was dispensed into black wall/clear bottom 1536-well plates using a Multidrop Combi Dispenser (ThermoFisher Scientific, Waltham, MA). After 23 nL compound or DMSO vehicle was transferred into assay plate by a pintool work station (Kalypsys, San Diego, CA), fluorescence intensities in the assay plates were measured by an Envision (PerkinElmer, Shelton, CT) plate reader using three labels for measuring blue, green and red fluorescence at […] 460, 535 and 590nm respectively.
# % is set by controls: 0 for no effect and ±100 for the full control effect.
SMILES,outcome,"fluorescence, % of Rose Bengal"
CC(C)(C)c1cc(CO)cc(C(C)(C)C)c1O,inactive,–
CCCCCCCCCCCCCCCCCBr,–,0.0382% [at 18.6 µM] (inactive)
COc1ccc([C@@H]2Sc3ccccc3N(CCN(C)C)C(=O)[C@@H]2OC(C)=O)cc1,inactive,–
Nc1nc(CC(=O)O)cs1,inactive,–
CC(=O)/C(C)=C/C1C(C)=CCCC1(C)C (stereo not given),inactive,–
O=c1c2ccccc2nnn1CCl,inactive,–
O=C(/C=C/c1ccc(O)c(O)c1)O[C@@H]1C[C@](O)(C(=O)O)C[C@@H](O)[C@H]1O,inactive,–
CC(=O)[C@@]1(O)CC[C@H]2[C@@H]3C[C@H](C)C4=CC(=O)CC[C@]4(C)[C@H]3CC[C@@]21C,inactive,–
CCOc1nc2cccc(C(=O)O)c2n1Cc1ccc(-c2ccccc2-c2nn[nH]n2)cc1,inactive,–
COC(Cc1ccccc1)OC,inactive,–
O=C(O)C(c1ccc(Cl)cc1)c1ccc(Cl)cc1,inactive,–
Cc1ccc(C)o1,inactive,–
OCC1CC2CC1C1CCC(CO)C21 (stereo not given),inactive,–
CC(=O)c1ccc2c(c1)[C@H](NC(=O)c1ccc(F)cc1)[C@@H](O)C(C)(C)O2,inactive,–
COc1ccc(C(C)=O)cc1,inactive,–
O=C(C(=O)c1ccc(Br)cc1)c1ccc(Br)cc1,–,-0.0316% [at 18.6 µM] (inactive)
Cc1cccc(OCCOc2cccc(C)c2)c1,inactive,–
COCCO,inactive,–
O=C(O)COC(=O)Cc1ccccc1Nc1c(Cl)cccc1Cl,–,-0.0238% [at 18.6 µM] (inactive)
CC(C)NCC(O)COc1ccc(CC(N)=O)cc1 (stereo not given),inactive,–

SMILES,outcome,"fluorescence, % of Rose Bengal"
Cc1cc(C)c(S(=O)(=O)O)cc1N=Nc1cc(S(=O)(=O)O)c2ccccc2c1O,inactive,–
CC(=O)NCCCS(=O)(=O)O,inactive,–
C[C@@H](C1=C(CCN(C)C)Cc2ccccc21)c1ccccn1,inactive,–
Cc1ncsc1CCO,inactive,–
CC(Cc1cccc(C(F)(F)F)c1)NCCOC(=O)c1ccccc1 (stereo not given),inactive,–
CC(C)(C)C1CCCCC1O (stereo not given),inactive,–
C[Si](C)O[Si](C)(C)O[Si](C)(C)O[Si](C)C,inactive,–
CC[C@@H]1C[C@H](N(Cc2cc(C(F)(F)F)cc(C(F)(F)F)c2)C(C)=O)c2cc(C(F)(F)F)ccc2N1C(=O)OC(C)C,inactive,–
S=C(S)NCCNC(=S)S,inactive,–
CC(=O)Nc1ccc(/C=N/NC(N)=S)cc1,inactive,–
O=C(O)[C@@H]1[C@H]2C[C@H]3c4[nH]c5ccccc5c4CCN3C[C@@H]2CC[C@@H]1O,–,-0.199% [at 18.6 µM] (inactive)
Nc1ccc(C(=O)Nc2ccccc2N)cc1,inactive,–
CC(C)NCC(O)c1cc(O)cc(O)c1 (stereo not given),inactive,–
NCCCN(CCO)CCO,inactive,–
CCCc1ccccc1,inactive,–
CCCCCCCCCCCCCCCBr,inactive,–
CC(=O)OCCc1ccccc1,inactive,–
CC(=O)/C=C/C1C(C)=CCCC1(C)C (stereo not given),inactive,–
NCc1ccccc1,inactive,–
O=C(O)/C=C/c1cnc[nH]1,inactive,–

# Source: PubChem BioAssay (Tox21)
